Our source for the Inhibition values is ChEMBL document CHEMBL1157539, “Thousands of chemical starting points for antimalarial lead identification” (Nature, 2010).

Holding throughout (assay type): functional
Experiment [1] has as its system Plasmodium falciparum. Briefly: GSK_TCMDC: Inhibition of Plasmodium falciparum 3D7 in whole red blood cells, using parasite LDH activity as an index of growth. Test compounds present at 2uM.
Experiment [2] deals with Plasmodium falciparum. Briefly: GSK_TCMDC: Inhibition of Plasmodium falciparum Dd2 in whole red blood cells, using parasite LDH activity as an index of growth. Test compounds present at 2uM.
A further experiment concerns HepG2. The experiment can be described thus: GSK_TCMDC: Percent inhibition of human HepG2 cell line. Test compounds present at 10uM.

Each structure is given as a SMILES string.

On to `COc1ccc(C2C(C(=O)Nc3ccccc3)=C(C)Nc3c(C(=O)Nc4ccccc4)cnn32)cc1` (stereo not given), for which the Inhibition was found to be 85% in the experiment on Plasmodium falciparum [1], 66% with Plasmodium falciparum [2] and 13% in the experiment on HepG2.

Take `O=C(O)C(F)(F)F.OCC1CCN(Cc2ccc(-c3ccc(-c4nc5ccccc5[nH]4)cc3)cc2)CC1`: the Inhibition turned out to be 100% with Plasmodium falciparum [1], 84% with Plasmodium falciparum [2] and 37% with HepG2.

Consider `Cc1cc(-c2cc(-c3ccc(OCCN(C)C)cc3)[nH]c2-c2ccc3c(c2)CCC3=NO)ccn1`, for which the results for the Inhibition with Plasmodium falciparum [1], with Plasmodium falciparum [2] and in the experiment with HepG2 were 100%, 92% and 0%, respectively.

As to `COc1cc(CNCCCCCCNCc2cc(OC)c3ccccc3c2OC)c(OC)c2ccccc12.CS(=O)(=O)O`, the Inhibition with Plasmodium falciparum [1] is given as 100%; in the experiment on Plasmodium falciparum [2], 40%; with HepG2, 99%.

On to `O=C(/C=C/c1ccc(Cl)c(Cl)c1)NCCCCCN1CCN(C(=O)Nc2ccc(C(F)(F)F)cc2)CC1`, for which the Inhibition with Plasmodium falciparum [1] is given as 99%; in the experiment with Plasmodium falciparum [2], 0%; in the experiment on HepG2, 26%.

On to `Cc1c(Oc2ccc(-n3ccnc3)cc2)ncnc1N1CCC2(CC1)CNCc1ccccc12.O=C(O)C(F)(F)F`, for which the Inhibition in the experiment on Plasmodium falciparum [1] is given as 95%; with Plasmodium falciparum [2] it was 58%; in the experiment on HepG2, 26%.

`COc1ccc(N2CCc3c(-c4cccc5cnccc45)cc(C)nc32)c(C)c1`: the Inhibition with Plasmodium falciparum [1] was determined as 96%; in the experiment with Plasmodium falciparum [2], 0%; in the experiment with HepG2 it was 20%.

Take `Cc1ccc(CNC(=O)[C@H](CCCN)Nc2nc(NCC3CCCCC3)ncc2C)cc1.O=C(O)C(F)(F)F`: the Inhibition in the experiment on Plasmodium falciparum [1] stood at 92%; with Plasmodium falciparum [2] it was 5%; in the experiment with HepG2 it was 1%.

With `O=C(NCCCN1CCN(c2cccc(Cl)c2)CC1)c1ccc(-c2nc3cc(Cl)c(Cl)cc3[nH]2)cc1`, the values for the Inhibition with Plasmodium falciparum [1], in the experiment on Plasmodium falciparum [2] and with HepG2 were 98%, 95% and 3%, respectively.

With `Cc1cc(N)c2cc(NC(=O)c3cccc(C(=O)Nc4ccc5nc(C)cc(N)c5c4)c3)ccc2n1.Cl`, the Inhibition is given as 94% in the experiment on Plasmodium falciparum [1], 92% in the experiment with Plasmodium falciparum [2] and 9% with HepG2.

In the case of `CCNc1nc(OCC(F)(F)F)nc(N(c2ccccc2)c2ccccc2)n1`, the values for the Inhibition in the experiment on Plasmodium falciparum [1], with Plasmodium falciparum [2] and with HepG2 were 100%, 83% and 5%, respectively.

Regarding `CCOCc1cnc(C)nc1CNC(=O)c1c(C)[nH]c2ccc(C)cc12`, the figures for the Inhibition in the experiment on Plasmodium falciparum [1], with Plasmodium falciparum [2] and with HepG2 were 84%, 65% and 8%, respectively.

With `CNc1ccc(CNCc2ccc(-c3ccc(-c4nc5cc(C(F)(F)F)ccc5[nH]4)s3)cc2)cc1.O=C(O)C(F)(F)F`, the Inhibition turned out to be 100% in the experiment with Plasmodium falciparum [1], 97% with Plasmodium falciparum [2] and 44% with HepG2.

In the case of `CN1CCC(Oc2cc(NC(=O)Nc3ccc(-c4ccncc4)c(Cl)c3)ccc2Cl)CC1`, the Inhibition was found to be 99% with Plasmodium falciparum [1], 100% with Plasmodium falciparum [2] and 23% with HepG2.

Take `CN1CCCN(Cc2cccc(-c3cccc(NC(=O)c4ccc(Cl)cc4)c3)c2)CC1.O=C(O)C(F)(F)F`: the Inhibition with Plasmodium falciparum [1] came to 100%; with Plasmodium falciparum [2], 44%; with HepG2, 35%.

For the compound `CC(Oc1cccc(Cl)c1)C(=O)N1CCc2ccccc21` (stereo not given), the values for the Inhibition with Plasmodium falciparum [1], in the experiment on Plasmodium falciparum [2] and with HepG2 were 94%, 77% and 4%, respectively.

For the compound `COc1ccc(NC(=O)c2ccc(-c3nc(-c4cccc(C(F)(F)F)c4)cs3)cc2)cc1N1CCN(C)CC1`, the Inhibition with Plasmodium falciparum [1] was 98%; with Plasmodium falciparum [2], 59%; with HepG2, 29%.

With `O=C(NC1CCN(Cc2ccccc2)CC1)c1ccc2c(=O)n(Cc3ccc(Cl)cc3)c(=S)[nH]c2c1`, the Inhibition in the experiment on Plasmodium falciparum [1] is 100%; in the experiment with Plasmodium falciparum [2], 100%; in the experiment on HepG2, 16%.

As for `CS(=O)(=O)O.c1ccc2c(CNCCCCCCNCc3c(OCC4CC4)ccc4ccccc34)c(OCC3CC3)ccc2c1`, the Inhibition was 93% with Plasmodium falciparum [1], 97% with Plasmodium falciparum [2] and 100% in the experiment on HepG2.

With `CCCc1ccc(C2CCN(CCCCNC(=O)c3ccc(NC(=O)c4ccc(Cl)cc4)cc3)CC2)cc1`, the Inhibition was found to be 100% in the experiment with Plasmodium falciparum [1], 100% in the experiment on Plasmodium falciparum [2] and 39% in the experiment on HepG2.

On to `Cc1c(CNCCCNc2cc(=O)c3ccccc3[nH]2)sc(-c2ccco2)c1Br.Cl`, for which the Inhibition stood at 93% in the experiment on Plasmodium falciparum [1], 39% with Plasmodium falciparum [2] and 0% with HepG2.

On to `CC(=O)Nc1cccc(C(=O)Nc2cccc(-c3ccc(-c4nc5cccc(C)c5[nH]4)s3)c2)c1`, for which the Inhibition with Plasmodium falciparum [1] is listed as 99%; with Plasmodium falciparum [2] it was 26%; in the experiment on HepG2, 75%.

Regarding `CN(C)c1ccc(CN2CCC(NC(=O)c3ccc(-c4cccc(F)c4)s3)CC2)cc1.O=C(O)C(F)(F)F`, the Inhibition is 91% with Plasmodium falciparum [1], 18% in the experiment with Plasmodium falciparum [2] and 55% in the experiment with HepG2.

Consider `CCc1cc(CNC2CCN(CCc3c(F)cnc4ccc(OC)nc34)CC2)cc2c1OCCO2.Cl`, for which the Inhibition is on record as 100% in the experiment on Plasmodium falciparum [1], 94% with Plasmodium falciparum [2] and 46% with HepG2.

For `C=CC[C@@H](C(=O)OCC)[C@@H]1[C@@H](N(CC=C)C(=O)OC(C)(C)C)CCN1C(=O)OCc1ccccc1`, the Inhibition is 92% in the experiment with Plasmodium falciparum [1], 68% with Plasmodium falciparum [2] and 2% in the experiment on HepG2.

For the compound `O=c1cc(NCCCNCc2cccc(OC(F)(F)C(F)F)c2)[nH]c2ccccc12`, the Inhibition in the experiment with Plasmodium falciparum [1] was 81%; with Plasmodium falciparum [2], 7%; in the experiment on HepG2, 6%.

On to `C[C@H](N[C@H]1CCCc2c1[nH]c1ccc(Br)cc21)c1ccccc1.Cl`, for which the Inhibition in the experiment with Plasmodium falciparum [1] is listed as 96%; in the experiment with Plasmodium falciparum [2] it was 95%; in the experiment on HepG2, 58%.

In the case of `COc1cccc(O)c1CN1CCC2(CCCN(Cc3ccc(F)cc3)C2)C1` (stereo not given), the results for the Inhibition with Plasmodium falciparum [1], in the experiment on Plasmodium falciparum [2] and in the experiment with HepG2 were 98%, 72% and 21%, respectively.

With `O=C(Nc1cccc(-c2cccc(CN3CCCC3)c2)c1)c1cccc(Cl)c1.O=C(O)C(F)(F)F`, the Inhibition in the experiment with Plasmodium falciparum [1] is 89%; with Plasmodium falciparum [2], 30%; in the experiment on HepG2, 44%.

Turning to `CN1CCCN(Cc2cccc(-c3ccc(NC(=O)c4cccc(C#N)c4)cc3)c2)CC1.O=C(O)C(F)(F)F`, the Inhibition turned out to be 100% in the experiment on Plasmodium falciparum [1], 96% in the experiment with Plasmodium falciparum [2] and 27% in the experiment on HepG2.

A word on the Inhibition: it is the share of the control response that was lost under treatment. The low end stands for a weak effect, the high end for a strong effect.
